# The supplement of paper PMC8728848
# The entries come from a sample that favours the strongest signals as a whole.
# Key:
# Experiment in all cases: glycan array binding signal (z-score within array); higher = stronger binding
# Settings in all cases: glycan notation: IUPAC condensed, linker removed
# [1] = target: Fuc(a1-2)Gal(b1-3)GlcNAc(b1-2)Man(a1-3)[Fuc(a1-2)Gal(b1-3)GlcNAc(b1-2)Man(a1-6)]Man(b1-4)GlcNAc(b1-4)GlcNAc
# In short: (§1)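 The binding signal is a Z-score computed within each array. Data were drawn from 3228 arrays in the Consortium for Functional Glycomics database, restricted to those with a known protein sequence. Scores were averaged over arrays of the same protein sequence at different concentrations or buffers, and over linkers, and negative values can be taken as non-binding.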
# [2] = target: Fuc(a1-2)Gal(b1-3)GlcNAc(b1-2)Man(a1-3)[Fuc(a1-2)Gal(b1-3)GlcNAc(b1-2)Man(a1-6)]Man(b1-4)GlcNAc(b1-4)[Fuc(a1-6)]GlcNAc
# In short: as §1
# [3] = target: Fuc(a1-2)Gal(b1-4)GlcNAc
# In short: as §1
# [4] = target: Fuc(a1-2)Gal3S(b1-4)GlcNAc
# In short: as §1
# [5] = target: Fuc(a1-2)[GalNAc(a1-3)]Gal(b1-4)GlcNAc(b1-3)Gal(b1-4)GlcNAc
# In short: as §1
# [6] = target: Fuc(a1-2)[GalNAc(a1-3)]Gal(b1-4)GlcNAc(b1-6)GalNAc
# In short: as §1
# [7] = target: Fuc(a1-2)[GalNAc(a1-4)]Gal(b1-4)GlcNAc
# In short: as §1
# [8] = target: Fuc(a1-2)[GalNAc(b1-3)]Gal
# In short: as §1
# [9] = target: Gal(a1-3)Gal(b1-3)GlcNAc(b1-6)GalNAc
# In short: as §1
# [10] = target: Gal(a1-3)Gal(b1-4)GlcNAc(b1-6)GalNAc
# In short: as §1
# [11] = target: Gal(a1-4)Gal(b1-3)GlcNAc(b1-2)Man(a1-3)[Gal(a1-4)Gal(b1-3)GlcNAc(b1-2)Man(a1-6)]Man(b1-4)GlcNAc(b1-4)GlcNAc
# In short: as §1
# [12] = target: Gal(a1-4)Gal(b1-4)GlcNAc(b1-3)Gal(b1-4)Glc
# In short: as §1
# [13] = target: Gal(b1-3)GlcNAc(b1-2)Man
# In short: as §1
# [14] = target: Gal(b1-3)GlcNAc(b1-2)Man(a1-3)[GlcNAc(b1-4)][Gal(b1-3)GlcNAc(b1-2)Man(a1-6)]Man(b1-4)GlcNAc(b1-4)GlcNAc
# In short: as §1
# [15] = target: Gal(b1-3)GlcNAc(b1-6)GalNAc
# In short: as §1
# [16] = target: Gal3S(b1-4)Glc
# In short: as §1
# [17] = target: GalNAc(b1-3)Gal(a1-4)Gal(b1-4)GlcNAc
# In short: as §1
# [18] = target: GalNAc(b1-3)Gal(a1-6)Gal(b1-4)Glc
# In short: as §1
# [19] = target: GlcNAc(b1-2)Man(a1-3)[GlcNAc(b1-4)][GlcNAc(b1-2)Man(a1-6)]Man(b1-4)GlcNAc(b1-4)GlcNAc
# In short: as §1
# [20] = target: GlcNAc(b1-2)[GlcNAc(b1-6)]Man(a1-6)[GlcNAc(b1-2)Man(a1-3)]Man(b1-4)GlcNAc(b1-4)GlcNAc
# In short: as §1
# [21] = target: GlcNAc(b1-3)Gal(b1-4)GlcNAc
# In short: as §1
# [22] = target: GlcNAc(b1-3)Gal(b1-4)GlcNAc(b1-3)Gal(b1-4)GlcNAc(b1-3)Gal(b1-4)GlcNAc(b1-2)Man(a1-3)[GlcNAc(b1-3)Gal(b1-4)GlcNAc(b1-3)Gal(b1-4)GlcNAc(b1-3)Gal(b1-4)GlcNAc(b1-2)Man(a1-6)]Man(b1-4)GlcNAc(b1-4)[Fuc(a1-6)]GlcNAc
# In short: as §1
# [23] = target: GlcNAc(b1-3)Gal(b1-4)GlcNAc(b1-3)Gal(b1-4)GlcNAc(b1-3)Gal(b1-4)GlcNAc(b1-3)Gal(b1-4)GlcNAc(b1-2)Man(a1-3)[GlcNAc(b1-3)Gal(b1-4)GlcNAc(b1-3)Gal(b1-4)GlcNAc(b1-3)Gal(b1-4)GlcNAc(b1-3)Gal(b1-4)GlcNAc(b1-2)Man(a1-6)]Man(b1-4)GlcNAc(b1-4)GlcNAc
# In short: as §1
# [24] = target: GlcNAc(b1-3)Gal(b1-4)GlcNAc(b1-3)Gal(b1-4)GlcNAc(b1-3)Gal(b1-4)GlcNAc(b1-3)Gal(b1-4)GlcNAc(b1-2)Man(a1-3)[GlcNAc(b1-3)Gal(b1-4)GlcNAc(b1-3)Gal(b1-4)GlcNAc(b1-3)Gal(b1-4)GlcNAc(b1-3)Gal(b1-4)GlcNAc(b1-2)Man(a1-6)]Man(b1-4)GlcNAc(b1-4)[Fuc(a1-6)]GlcNAc
# In short: as §1
# [25] = target: GlcNAc(b1-6)GalNAc
# In short: as §1
# [26] = target: Kdn(a2-3)Gal(b1-3)GlcNAc
# In short: as §1
# [27] = target: Man(a1-2)Man(a1-3)[Man(a1-2)Man(a1-6)]Man(a1-6)[Man(a1-2)Man(a1-2)Man(a1-3)]Man(b1-4)GlcNAc(b1-4)GlcNAc
# In short: as §1
# [28] = target: Neu5Ac(a2-3)Gal
# In short: as §1
# [29] = target: Neu5Ac(a2-3)Gal(b1-3)GlcNAc(b1-6)GalNAc
# In short: as §1
# [30] = target: Neu5Ac(a2-3)Gal(b1-3)[Fuc(a1-4)]GlcNAc(b1-3)Gal(b1-3)[Fuc(a1-4)]GlcNAc
# In short: as §1
# [31] = target: Neu5Ac(a2-3)Gal(b1-3)[Neu5Ac(a2-6)]GlcNAc(b1-3)[Fuc(a1-3)[Gal(b1-4)]GlcNAc(b1-6)]Gal(b1-4)Glc
# In short: as §1
# [32] = target: Neu5Ac(a2-3)Gal(b1-4)Glc
# In short: as §1
# [33] = target: Neu5Ac(a2-3)Gal(b1-4)[Fuc(a1-3)]GlcNAc(b1-3)GalNAc
# In short: as §1
# [34] = target: Neu5Ac(a2-6)Gal(b1-4)GlcNAc(b1-2)Man(a1-3)[Neu5Ac(a2-6)Gal(b1-4)GlcNAc(b1-2)Man(a1-6)]Man(b1-4)GlcNAc(b1-4)GlcNAc
# In short: as §1
# [35] = target: Neu5Ac(a2-6)Gal(b1-4)GlcNAc(b1-2)Man(a1-3)[Neu5Ac(a2-6)Gal(b1-4)GlcNAc(b1-2)Man(a1-6)]Man(b1-4)GlcNAc(b1-4)[Fuc(a1-6)]GlcNAc
# In short: as §1
# [36] = target: Neu5Ac(a2-6)Gal(b1-4)GlcNAc(b1-2)Man(a1-6)[Man(a1-3)]Man(b1-4)GlcNAc(b1-4)GlcNAc
# In short: as §1
# [37] = target: Neu5Ac(a2-6)Gal(b1-4)GlcNAc(b1-6)GalNAc
# In short: as §1
# [38] = target: Neu5Ac(a2-8)Neu5Ac(a2-3)Gal(b1-3)GalNAc(b1-4)[Neu5Ac(a2-8)Neu5Ac(a2-3)]Gal(b1-4)Glc
# In short: as §1
# [39] = target: Neu5Ac(a2-8)Neu5Ac(a2-8)Neu5Ac
# In short: as §1
binder,measurement,setting,value
DC-ASGPR Long (Homo sapiens) (protein) MTRTYENFQYLENKVKVQGFKNGPLPLQSLLQRLRSGPCHLLLSLGLGLLLLVIICVVGFQNSKFQRDLVTLRTDFSNFTSNTVAEIQALTSQGSSLEETIASLKAEVEGFKQERQAGVSELQEHTTQKAHLGHCPHCPSVCVPVHSEMLLRVQQLVQDLKKLTCQVATLNNNASTEGTCCPVNWVEHQDSCYWFSHSGMSWAEAEKYCQLKNAHLVVINSREEQNFVQKYLGSAYTWMGLSDPEGAWKWVDGTDYATGFQNWKPGQPDDWQGHGLGGGEDCAHFHPDGGWNDDVCQRPYHWVCEAGLGQTSQESH,glycan array binding signal (z-score),[1],-1.26
same,glycan array binding signal (z-score),[2],-0.382
same,glycan array binding signal (z-score),[3],-0.356
same,glycan array binding signal (z-score),[4],0.826
same,glycan array binding signal (z-score),[5],-0.618
same,glycan array binding signal (z-score),[6],5.11
same,glycan array binding signal (z-score),[7],3.67
same,glycan array binding signal (z-score),[8],5.95
same,glycan array binding signal (z-score),[9],3.07
same,glycan array binding signal (z-score),[10],3.58
same,glycan array binding signal (z-score),[11],-0.383
same,glycan array binding signal (z-score),[12],-0.788
same,glycan array binding signal (z-score),[13],-0.186
same,glycan array binding signal (z-score),[14],-0.269
same,glycan array binding signal (z-score),[15],5.68
same,glycan array binding signal (z-score),[16],-0.075
same,glycan array binding signal (z-score),[17],3.37
same,glycan array binding signal (z-score),[18],3.13
same,glycan array binding signal (z-score),[19],-0.323
same,glycan array binding signal (z-score),[20],5.41
same,glycan array binding signal (z-score),[21],-0.433
same,glycan array binding signal (z-score),[22],0.194
same,glycan array binding signal (z-score),[23],0.068
same,glycan array binding signal (z-score),[24],1.61
same,glycan array binding signal (z-score),[25],3.43
same,glycan array binding signal (z-score),[26],-0.092
same,glycan array binding signal (z-score),[27],-0.746
same,glycan array binding signal (z-score),[28],-0.419
same,glycan array binding signal (z-score),[29],4.59
same,glycan array binding signal (z-score),[30],-0.273
same,glycan array binding signal (z-score),[31],-0.251
same,glycan array binding signal (z-score),[32],-0.302
same,glycan array binding signal (z-score),[33],0.105
same,glycan array binding signal (z-score),[34],-0.115
same,glycan array binding signal (z-score),[35],-0.343
same,glycan array binding signal (z-score),[36],-0.516
same,glycan array binding signal (z-score),[37],-0.224
same,glycan array binding signal (z-score),[38],-0.349
same,glycan array binding signal (z-score),[39],-0.221
